Cycloheximide cs: affects cycloheximide protein synthesis inhibition readout, counter-screen | cell reporter, cycloheximide protein synthesis inhibition counterscreen | max response, % | hit rate 12% among 300,000; in the data active means max response mostly above about 13%, no sharp cut-off; inactive means mostly below about 14%; further: read at 38.3 µM for the half of the compounds with a filed dose
LmPK inhibitor: blocks Leishmania mexicana pyruvate kinase activity | purified LmPK, Kinase-Glo ATP luminescence, 1 h | Potency, µM (doses to about 57.5 µM), most hits filed as inhibitors | hit rate 0.37% among 290,000 | AID 1721
Target sequence (Q27686 whole entry, looked up): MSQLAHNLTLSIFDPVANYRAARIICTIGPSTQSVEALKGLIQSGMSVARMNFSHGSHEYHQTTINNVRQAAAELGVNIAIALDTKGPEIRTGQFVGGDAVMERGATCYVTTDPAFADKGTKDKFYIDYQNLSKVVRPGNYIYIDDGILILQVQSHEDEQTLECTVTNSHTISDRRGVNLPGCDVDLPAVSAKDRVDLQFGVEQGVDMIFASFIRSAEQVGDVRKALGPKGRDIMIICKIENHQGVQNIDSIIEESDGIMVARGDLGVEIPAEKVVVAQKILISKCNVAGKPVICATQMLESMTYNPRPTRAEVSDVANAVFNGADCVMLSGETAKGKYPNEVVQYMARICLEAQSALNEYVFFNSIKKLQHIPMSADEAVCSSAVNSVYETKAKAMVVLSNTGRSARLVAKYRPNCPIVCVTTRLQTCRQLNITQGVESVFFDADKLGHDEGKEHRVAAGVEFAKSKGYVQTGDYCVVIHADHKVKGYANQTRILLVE
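Screened at intermediate enzyme activity to detect both inhibitors and activators: LmPK at 0.1 nM, with a 0.5 nM enzyme column as activation reference. PEP 0.5 mM, ADP 0.1 mM; ATP detected by luminescence after 1 h.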
Tb PYK inh: blocks Trypanosoma brucei pyruvate kinase | TbPYK enzyme, Kinase-Glo Plus ATP luminescence, 45 min | Potency, µM (top dose mostly 76.8 µM), actives largely listed as inhibitors | hit rate 0.12% among 410,000; further: nearly all actives have a fitted effect of over 50% in size
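Readout: single end-point luminescence (Kinase-Glo Plus, 10 min). Reaction conditions were TbPYK/substrate plus 130 uM ADP, 45 min at RT, pH 7.2 TEA buffer. No-enzyme wells served as controls, and data were normalized before concentration-response fitting.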
Giardia FBPA inh: inhibitors of Giardia lamblia fructose-1,6-bisphosphate aldolase | A8B2U2 | purified Giardia FBPA | Potency, µM (titrated, usually from 59.6 µM), most hits filed as inhibitors | hit rate 0.71% among 290,000 | AID 2451; further: nearly all actives have a fitted effect of over 55% in size
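40 nM FBPA preincubated 10 min at RT with compound (up to 57.5 uM final), then substrate plus GAPDH/TPI/NAD/arsenate coupling and diaphorase/resazurin added. Fluorescence read after 20 min at RT, 525/598 nm.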
RE007 growth inh: less growth of the S. pombe RE007 Vpr strain; AID 651644; Potency, µM (highest dose often 92.2 µM), actives largely listed as inhibitors; S. pombe RE007 Vpr strain, BacTiter-Glo ATP luminescence, 24 h; hit rate 0.21% among 360,000; active means well fitted falling curve with a large enough effect; inconclusive means small, poorly fitted or top-dose-only effect; inactive means no such curve, though single readings can be large or run the other way; further: nearly all actives have a fitted effect of over 50% in size
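Fission yeast strain RE007, carrying one chromosomally integrated HIV-1 vpr copy, was seeded at OD 0.01 in PMG+AL medium with 23 nL pinned compound. After 24 h at 30 °C and 99% humidity, viability was read by BacTiter-Glo luminescence.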
Shiga inhibitor: inhibitors of Shiga toxin in Vero cells. Vero cells, Shiga toxin protein synthesis inhibition reporter. inhibition, % at 38.7 µM. hit rate 9.2% among 290,000. AID 2315; in the data active means inhibition mostly above about 28%, no sharp cut-off; inactive means mostly below about 43%
A number is an active result; i = inactive; ? = inconclusive; nt = no result given; + = active, no number; [ ] = remark or other dose. The full list was thinned out, with hits kept by preference. Unless noted, the call rests on the fitted dose curve; in most records, active means well fitted curve in the direction sought with a large enough effect; inconclusive means small, poorly fitted or top-dose-only effect, or another doubt; inactive means no such curve, though single readings can be large; an effect the other way counts as inactive or inconclusive.

SMILES | Cycloheximide cs | LmPK inhibitor | Tb PYK inh | Giardia FBPA inh | RE007 growth inh | Shiga inhibitor
O=c1c2ncn([C@@H]3O[C@@H]4COP(=O)(O)O[C@H]4[C@H]3O)c2nc2[nH]c(-c3ccccc3)cn12 | i | nt | nt | i | nt | i
NC(=O)c1ccc(NC(=O)CCC(=O)c2cccs2)cc1 | i | i | i | i | i | i
COC(=O)C1CCc2c(ccc3c2CCCC3)C1=O (stereo unspecified) | nt | nt | i | nt | i | nt
Cc1cc2oc(=O)cc(CN3CCC(C)CC3)c2cc1C | 20 | i | i | i | i | i
CCOc1ccc(OCCn2c(=S)[nH]c3ccccc32)cc1 | i | i | ? | i | i | i
Cc1nc2cc(N3CCN(C)CC3)c(NC(=O)Cc3ccccc3)cc2c(=O)n1Cc1ccccc1 | 90 | i | i | i | i | 55
COC(=O)c1cccc(CC2(C)C(=O)Nc3ccc(OC(F)(F)F)cc32)c1 (stereo unspecified) | nt | nt | i | nt | i[18.4 µM] | nt
O=C(Cc1ccccc1)NCCc1c[nH]c2ccccc12 | i | i | i | i | i | i
Cc1cc2c(=O)n(Cc3ccco3)c(SCC(=O)NCc3ccco3)nc2s1 | i | i | ? | i | i | i
O=C(Nc1ccc(N2CCCCC2)cc1)c1ccc([N+](=O)[O-])o1 | 35.0 | i | i | i | ? | 103.9
O=C(NCCCN1CCCC1=O)c1cc2c(s1)CCCCC2 | 49 | i | i | i | i | 73
CCN(CC)CCNC(=O)C(=O)Nc1c2c(nn1-c1ccc(F)cc1)CSC2 | nt | nt | i | nt | nt | nt
O=C(NNC(=S)NC1CCCCC1)c1ccccc1O | 16 | i | i | i | i | 62
COc1ccc(Nc2nc(C)nc3c2oc2ccccc23)cc1 | i | i | i | i | i | i
N#Cc1c(-c2ccccc2)no[n+]1[O-] | nt | nt | nt | i | nt | nt
O=C(Nc1nccs1)C(=O)c1c[nH]c2ccccc12 | 71 | i | i | i | i | 146
O=C(NC1CC1)c1cc2c(s1)-c1ccccc1OC2 | 77.3 | i | i | i | i | 104.4
Cc1ccc(NC(=S)NCC(C)C)cc1 | 35 | i | i | i | nt | 40
Cc1ccc(CCNC(=O)C2CCC(=O)N(Cc3ccccc3F)C2)o1 (stereo unspecified) | 40.2 | i | i | nt | i | 102.0
Cc1cccc(N/N=C/c2ccccc2O)c1 | 101 | i | i | i | i | 98
CCOC(=O)c1[nH]c(C)c(C(=O)Nc2ccc(C)c(F)c2)c1C | i | i | i | i | i | i
COc1ccc(CNC(=O)c2ccc(NC(=O)C3=CSCCO3)cc2)cc1 | 28 | i | i | nt | i | 71
Cc1ccc(C(O)c2nc3ccccc3n2C)cc1 (stereo unspecified) | i | i | i | i | i | i
CCCc1ccc(-c2cc(C(=O)NN3CCOCC3)c3ccccc3n2)cc1 | 20 | i | i | nt | i | i
COc1ccc2cc(CCNC(=O)C(C)C)c(=O)[nH]c2c1 | i | i | i | i | i | i
SMILES | Cycloheximide cs | LmPK inhibitor | Tb PYK inh | Giardia FBPA inh | RE007 growth inh | Shiga inhibitor
Cn1c(NCc2c(O)ccc3ccccc23)nc2ccccc21 | i | i | i | i | i | i
CCCCOC(=O)n1c(=O)oc2ccccc21 | 26 | i | i | i | i | i
COc1ccc(C(=O)C2CCCN(C(=O)c3cc(C4CC4)[nH]n3)C2)c(C)c1 (stereo unspecified) | i | i | i | i | i | i
COc1ccc(N=CC2=C(O)c3ccccc3C2=O)cc1 | 23.7 | 3.16µM | i | i | i | 107.3
COc1ccc2c(c1)oc(=O)c1c3ccccc3[nH]c21 | 62 | i | i | i | i | 57
CC(C)Oc1ccc(/C=N/NC(N)=S)cc1 | 60.9 | i | i | ? | i | 66.5
Oc1ccc(/C=N/Nc2nccnc2Cl)c(O)c1 | 49 | 13µM | ? | i | i | 124
COc1ccc(C2=NN(C(=O)c3ccccc3)C(c3cccc([N+](=O)[O-])c3)C2)cc1 (stereo unspecified) | i | i | i | i | i | i
CCCCC(=O)Nc1ccccc1C(=O)OCC(=O)c1ccc2c(c1)OCCO2 | 38 | i | i | i | i | +
COc1ccc(/C=N\Nc2ncc(F)c(N3CCOCC3)n2)cc1OC | 38.7 | i | i | i | i | 73.3
CCOC(=O)C(CC(=O)c1ccccc1)CC(=O)c1ccccc1 | 39 | i | i | i | ? | 113
COc1ccc(-n2c(N)c(C(=O)NCc3ccco3)sc2=S)cc1 | i | i | i | i | i | i
Cc1nc2cc3sc(C)nc3cc2s1 | 33 | i | i | i | i | 73
CC(/C=N/NC(=O)c1cccs1)=C\c1ccco1 | 58.5 | i | i | ? | i | 128.1
COc1cccc(-c2cncnc2NCc2ccccc2)c1 | nt | nt | nt | i | nt | nt
CC(=O)N1CCc2cc(NC(=O)c3ccc(C)cc3)ccc21 | 34 | i | i | i | i | 47
Cc1ccc(C(=O)N2[C@@H]3CN(C)C(=O)[C@@]2(Cc2ccccc2)[C@H]2C(=O)N(Cc4ccccc4)C(=O)[C@@H]32)cc1 | nt | nt | i | nt | i | nt
O=C(Cc1cccs1)NCc1ccc(Cl)cc1 | 15 | i | i | i | i | i
COc1ccc(CC(N)c2csc(Nc3nccc(C(F)(F)F)n3)n2)cc1 (stereo unspecified) | nt | nt | i | nt | i[18.4 µM] | nt
COc1ccc(Cn2c(O)c(C=Nc3ccc(OC)cc3)c3ccccc3c2=O)cc1 | i | i | i | i | i | i
O=C(c1ccc(-c2nc3ccccc3s2)o1)N1CCN(c2ccccc2O)CC1 | 37 | i | i | nt | i | i
Cc1ccc(F)cc1NC(=O)c1ccc(Cn2nc(N3CCN(c4ccccc4)CC3)ccc2=O)o1 | nt | nt | i | nt | nt | nt
Cc1cc(C(=O)N/N=C/c2ccco2)n[nH]1 | 28.8 | i | i | i | i | i
CO[C@H]1/C=C\C=C(\C)C(=O)NC2=CC(=O)C(NCCN(C)C)=C(C[C@@H](C)C[C@H](OC)[C@H](O)[C@@H](C)/C=C(/C)[C@@H]1OC(N)=O)C2=O | nt | nt | i | nt | nt | nt
O=C(NCC1CCCO1)c1sc2ccccc2c1Cl (stereo unspecified) | 41 | i | i | i | ? | 73
Cc1ccc(C(=O)NNC(=O)CCCCC(=O)NNC(=O)c2ccc(C)cc2)cc1 | i | i | i | i | i | i
Cc1ccc(OCc2cc(C(=O)NCc3cc(F)ccc3C)no2)cn1 | 22 | i | i | i | i | 28
Nc1ncc(S(=O)(=O)c2ccc([N+](=O)[O-])cc2)s1 | nt | nt | i | nt | i | nt

Compound activity: PubChem, National Center for Advancing Translational Sciences (NCATS)
